In PubChem BioAssay AID1851 (National Center for Advancing Translational Sciences (NCATS), 2009):
About 5,800 (36%) of roughly 16,000 compounds were called active. Roughly 23% stayed inconclusive and do not appear here. The list shows a part of the results. Unmarked numbers belong to inactive results. Calls come from the whole dose curve; as a rule, active = well fitted curve in the direction sought with a large enough effect; inconclusive = small, poorly fitted or top-dose-only effect, or effect the other way; inactive = no such curve, though single readings can be large or run the other way.

Target: Cytochrome P450 2C19 (Homo sapiens) (UniProt P33261)
Sequence (P33261 whole entry, looked up): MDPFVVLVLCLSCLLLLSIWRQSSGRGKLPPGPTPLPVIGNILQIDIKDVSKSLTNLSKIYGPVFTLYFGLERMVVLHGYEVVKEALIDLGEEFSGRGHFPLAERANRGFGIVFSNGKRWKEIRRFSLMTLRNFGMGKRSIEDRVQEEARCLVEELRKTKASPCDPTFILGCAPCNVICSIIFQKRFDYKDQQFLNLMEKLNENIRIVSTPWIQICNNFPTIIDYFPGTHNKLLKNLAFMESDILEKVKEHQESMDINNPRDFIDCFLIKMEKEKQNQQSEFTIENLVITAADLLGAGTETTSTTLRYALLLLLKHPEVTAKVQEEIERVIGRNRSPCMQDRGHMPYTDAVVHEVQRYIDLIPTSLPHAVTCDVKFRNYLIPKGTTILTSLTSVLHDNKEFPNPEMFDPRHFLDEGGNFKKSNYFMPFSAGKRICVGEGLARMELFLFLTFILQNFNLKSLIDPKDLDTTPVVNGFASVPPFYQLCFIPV
Assay: Cytochrome panel assay with activity outcomes
Conditions: recombinant CYP, pro-luciferin dealkylation, luminescence, p450-cyp2c19; series mostly up to 57.1 µM; activity, negative = inhibition: at the top concentration
% is set by controls: 0 for no effect and ±100 for the full control effect.

| Structure (SMILES) | AC50 | activity, negative = inhibition |
| --- | --- | --- |
| O=C(O)c1ccc(C(=O)c2ccccc2)c(C(=O)O)c1 | – | 33.3% [at 11.4 µM] |
| Cc1ccc(NC(=O)CC2CS(=O)(=O)CC2CC(=O)Nc2ccc(C)c(C)c2)cc1C (stereo unspecified) | – | 0.0954% |
| CCCCSCc1nc2nc(Cl)c(Cl)nc2[nH]1 | 2 µM (active) | – |
| Brc1ccc(-c2csc(N3CCC(c4ccccc4)C3)n2)cc1 (stereo unspecified) | 10 µM (active) | – |
| CO[C@@H]1COC(=O)C/C=C\[C@@H](C)[C@@H]2C=C[C@H](O)[C@@H](COC(=O)CCC[C@H]1C)O2 | – | -8.99% [at 11.4 µM] |
| O=C(OCC#CCSc1nnc(-c2cccc3ccccc23)o1)c1ccco1 | 3.16 µM (active) | – |
| Cc1ccc2c(CC(=O)OCc3cc(=O)n4c(n3)sc3ccccc34)coc2c1 | 7.08 µM (active) | – |
| COc1ccc(Oc2ncc3ncc(=O)n(CCc4ccccc4)c3n2)cc1 | – | -24.1% |
| CCNc1ncc2nc(C)c(=O)n(C3CC3)c2n1 | – | -22.7% |
| O=C(O)Cc1c(O)ccc2ccccc12 | – | 33.5% [at 11.4 µM] |
| CCCCN(C)CCCNC(=O)CCn1nc(-c2ccccc2)ccc1=O | – | -12.1% |
| CC(=O)N(/N=C1\Sc2ccccc2C1=O)c1ccccc1C | 4.47 µM (active) | – |
| COC(=O)[C@@H]1O[C@@H](SCCN)[C@@H](O)[C@H](O)[C@H]1O | – | 31.9% [at 11.4 µM] |
| Cn1cc(-c2nc3cncnc3n(Cc3ccccc3Cl)c2=O)c2ccccc21 | – | 1.7% |
| C[n+]1cc(-c2ccccc2)n2c1CCCCC2 | – | -27% |
| Cc1cnc(CNc2ccnc(-c3ccc(N(C)C)cc3)n2)cn1 | – | -41.5% |
| c1ccc(Nc2nc(-c3cccnc3)nc3ccccc23)cc1 | – | -24.3% |
| COc1cccc(Cn2c(=O)c(-c3cccs3)nc3cncnc32)c1 | 5.01 µM (active) | – |
| CCn1c(SCC(=O)NC2CCCCC2)nnc1-c1cc2cccc(OC)c2o1 | 10 µM (active) | – |
| CCN(CC(=O)O)CC(=O)O | – | 7.01% [at 11.4 µM] |
| Oc1oc(-c2ccccc2)nc1C=Nc1ccccc1 | 3.98 µM (active) | – |
| C=CCSc1nc(NC)c2sccc2n1 | 14.1 µM (active) | – |
| CCCCCC1=C2CNC(C)(C(=O)OC)C=C2C(C)C1=O (stereo unspecified) | 20 µM (active) | – |
| Cc1ccc(N=Cc2cc(C)n(C3CCCC3)c2C)cc1 | 17.8 µM (active) | – |
| O=C(O)[C@@H]1CCCN1Cc1cc2ccccc2c2ccccc12 | – | 31.6% [at 11.4 µM] |
| CN(C)c1ncc2nc(-c3ccccc3)c(=O)n(CCc3ccccc3)c2n1 | – | -43.1% |
